Inconclusive results are not listed. Active and inactive are the calls of the source. Unless noted, calls follow the shape of the dose curve; as a rule, active = well fitted curve in the direction sought with a large enough effect; inconclusive = small, poorly fitted or top-dose-only effect, or another doubt; inactive = no such curve, though single readings can be large; an effect the other way counts as inactive or inconclusive.
Tests used:
[1] = target: Lysosomal acid glucosylceramidase (Homo sapiens) (UniProt P04062); experiment: Glucocerebrosidase-p2 (AID 348; in the data active = potency below about 10 µM; also: potency is read from the fitted curve at half-maximal effect); settings: purified GBA, blue fluorogenic substrate, 40 min
Chain of Lysosomal acid glucosylceramidase (Homo sapiens) (P04062 whole entry, looked up): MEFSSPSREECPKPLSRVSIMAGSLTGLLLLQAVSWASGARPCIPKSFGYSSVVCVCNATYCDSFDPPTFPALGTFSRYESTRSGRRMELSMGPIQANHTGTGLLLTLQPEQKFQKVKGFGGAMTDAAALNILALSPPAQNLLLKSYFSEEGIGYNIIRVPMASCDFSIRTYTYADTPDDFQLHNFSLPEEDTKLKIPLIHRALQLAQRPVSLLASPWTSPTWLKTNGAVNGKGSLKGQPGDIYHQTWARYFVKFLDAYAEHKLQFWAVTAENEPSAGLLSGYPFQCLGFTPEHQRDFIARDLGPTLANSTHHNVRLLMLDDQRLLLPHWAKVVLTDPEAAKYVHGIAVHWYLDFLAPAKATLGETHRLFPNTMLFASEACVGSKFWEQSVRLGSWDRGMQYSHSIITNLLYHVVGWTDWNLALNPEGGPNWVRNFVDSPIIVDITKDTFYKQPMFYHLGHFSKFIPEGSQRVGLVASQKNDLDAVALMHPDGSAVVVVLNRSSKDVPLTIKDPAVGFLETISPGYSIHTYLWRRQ
How it was run: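 Compounds titrated from 0.6 nM upwards against 0.2 nM enzyme in pH 5.9 citric acid/KH2PO4, taurocholate, tween-20; blue fluorogenic substrate 80 uM, 40 min room temperature, stopped and read Ex 365/Em 440 for AC50.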

[2] = target: Cytochrome P450 1A2 (Homo sapiens) (UniProt P05177); experiment: p450-cyp1a2 (AID 410; calls by dose curve; also: potency is read from the fitted curve at half-maximal effect;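 as to activity change, negative = inhibition: -100% = full effect of reference inhibitor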); settings: recombinant CYP1A2, luciferin-ME demethylation, luminescence; series mostly up to 57 µM
Chain of Cytochrome P450 1A2 (Homo sapiens) (P05177 whole entry, looked up): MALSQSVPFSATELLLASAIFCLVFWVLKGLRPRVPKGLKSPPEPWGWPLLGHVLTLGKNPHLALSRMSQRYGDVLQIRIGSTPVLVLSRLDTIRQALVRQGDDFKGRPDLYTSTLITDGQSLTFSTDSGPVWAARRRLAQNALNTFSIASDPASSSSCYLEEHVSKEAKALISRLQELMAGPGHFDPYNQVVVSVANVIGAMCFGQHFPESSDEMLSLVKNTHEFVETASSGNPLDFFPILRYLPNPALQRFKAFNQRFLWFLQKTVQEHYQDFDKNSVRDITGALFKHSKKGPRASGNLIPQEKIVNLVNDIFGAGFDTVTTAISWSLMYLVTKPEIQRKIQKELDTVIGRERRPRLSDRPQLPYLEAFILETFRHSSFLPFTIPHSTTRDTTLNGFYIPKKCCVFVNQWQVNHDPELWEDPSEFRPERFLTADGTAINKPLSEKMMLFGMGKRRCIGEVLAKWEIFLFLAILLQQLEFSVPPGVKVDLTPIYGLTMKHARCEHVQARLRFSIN
How it was run: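 20nM CYP1A2 with 100uM Luciferin-ME (at Km) in 100mM KPO4; compound preincubated 10 min, NADPH regeneration added, 60 min at room temperature. Luciferin quantified by luminescence after detection reagent; normalized to 57 uM furafylline.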

[3] = target: Glucocorticoid receptor (Homo sapiens) (UniProt P04150); experiment: GR-GFP Redistribution (AID 450;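 active = compounds whose dose series gives a full or clear partial fitted curve of increased nuclear translocation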; also: potency is read from the fitted curve at half-maximal effect); settings: U2OS GR-GFP nuclear translocation, laser cytometry, 2 h
Chain of Glucocorticoid receptor (Homo sapiens) (P04150 whole entry, looked up, the tested form may be a part): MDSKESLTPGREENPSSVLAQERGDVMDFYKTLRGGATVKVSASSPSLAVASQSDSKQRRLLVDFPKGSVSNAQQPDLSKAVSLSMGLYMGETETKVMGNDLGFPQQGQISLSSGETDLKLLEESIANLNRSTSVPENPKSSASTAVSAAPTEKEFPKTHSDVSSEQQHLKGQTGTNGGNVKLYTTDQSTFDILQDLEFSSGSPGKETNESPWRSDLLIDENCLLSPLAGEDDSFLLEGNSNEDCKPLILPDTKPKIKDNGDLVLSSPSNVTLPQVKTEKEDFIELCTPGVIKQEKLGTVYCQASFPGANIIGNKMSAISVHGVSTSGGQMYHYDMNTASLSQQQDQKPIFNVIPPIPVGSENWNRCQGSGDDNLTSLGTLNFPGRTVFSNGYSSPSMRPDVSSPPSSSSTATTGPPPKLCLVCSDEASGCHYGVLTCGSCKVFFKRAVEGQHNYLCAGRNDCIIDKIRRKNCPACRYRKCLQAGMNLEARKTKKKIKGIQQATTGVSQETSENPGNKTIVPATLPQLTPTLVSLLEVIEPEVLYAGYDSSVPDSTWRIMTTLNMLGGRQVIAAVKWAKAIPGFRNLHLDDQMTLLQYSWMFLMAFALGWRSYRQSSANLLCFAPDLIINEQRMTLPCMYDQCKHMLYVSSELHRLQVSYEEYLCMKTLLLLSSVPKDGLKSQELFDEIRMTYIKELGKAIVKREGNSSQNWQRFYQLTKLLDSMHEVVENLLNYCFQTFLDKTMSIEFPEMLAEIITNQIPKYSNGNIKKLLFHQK

[4] = target: Glucocorticoid receptor (Homo sapiens) (UniProt P04150); experiment: GR-EFC Redistribution (AID 451; calls by dose curve; also: potency is read from the fitted curve at half-maximal effect); settings: CHO-K1 GR-EFC translocation, beta-gal luminescence, 2 h
How it was run: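 CHO-K1 cells stably expressing nuclear-localized β-gal enzyme acceptor and GR fused C-terminally to the enzyme donor fragment; ligand-driven nuclear translocation restores β-gal by complementation. Compounds titrated up to 46 uM final, 2 h at 37 °C; luminescence read.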

[5] = target: Mitogen-activated protein kinase 10 (Mus musculus) (UniProt Q61831); experiment: JNK3 AlphaScreen Assay (AID 530; active = well fitted curve in either direction with a large enough effect, not every such curve was filed as active;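 also: kinase came from lysate of stimulated human HepG2 cells; signal reports phosphorylation of biotinylated GST-cJun 1-79 at Ser73 with 10 µM ATP; % is scaled to controls: 0 for no effect and ±100 for the full control effect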); settings: JNK3 lysate, c-Jun phosphorylation; series mostly up to 57.1 µM
How it was run: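 Inhibitors reduce antibody binding to phosphorylated biotin-cJun, lowering AlphaScreen luminescence. Lysates from HepG2 cells pre-activated by IL-1beta plus TNF-alpha supplied JNK3; compounds were titrated.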

[6] = target: 3',5'-cyclic-AMP phosphodiesterase 4B (Homo sapiens) (UniProt Q07343); experiment: qHTS Assay for Inhibitors of PDE-IV (AID 607; active = well fitted activation curve with a large enough effect in the main read-out, with a control signal flat, not every such curve was filed as active; also: % of control where 0% means no effect); settings: HEK293 ACTOne CNG channel cells, membrane potential fluorescence; series mostly up to 22.9 µM
Chain of 3',5'-cyclic-AMP phosphodiesterase 4B (Homo sapiens) (Q07343 whole entry, looked up): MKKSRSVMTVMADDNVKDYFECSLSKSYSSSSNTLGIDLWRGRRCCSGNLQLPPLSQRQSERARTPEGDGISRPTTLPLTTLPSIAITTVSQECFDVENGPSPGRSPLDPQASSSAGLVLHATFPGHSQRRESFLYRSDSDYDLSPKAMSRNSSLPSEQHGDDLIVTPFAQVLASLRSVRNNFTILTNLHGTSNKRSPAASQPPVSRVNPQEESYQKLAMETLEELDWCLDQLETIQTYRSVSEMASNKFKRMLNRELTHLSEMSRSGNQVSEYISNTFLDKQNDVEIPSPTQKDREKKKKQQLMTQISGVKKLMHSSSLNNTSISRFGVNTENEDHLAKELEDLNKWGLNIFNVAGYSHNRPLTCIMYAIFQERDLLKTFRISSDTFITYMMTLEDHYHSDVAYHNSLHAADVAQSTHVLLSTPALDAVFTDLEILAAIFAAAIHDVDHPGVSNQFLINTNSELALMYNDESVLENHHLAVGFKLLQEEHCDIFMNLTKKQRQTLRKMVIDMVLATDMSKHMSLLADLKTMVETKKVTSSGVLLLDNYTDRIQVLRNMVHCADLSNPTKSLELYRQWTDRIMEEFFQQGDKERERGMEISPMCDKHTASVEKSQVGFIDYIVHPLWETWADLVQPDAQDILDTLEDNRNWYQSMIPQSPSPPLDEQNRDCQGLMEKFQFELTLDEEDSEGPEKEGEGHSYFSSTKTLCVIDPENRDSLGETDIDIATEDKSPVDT
How it was run: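 The readout is membrane depolarisation from a cAMP-sensing CNG channel, detected with a potential dye at ex 535/em 590. Cells were HEK293-derived (endogenous PDE-IV) at 1000 cells/well, titrated up to 22.9 uM final.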

[7] = qHTS Assay for Identification of Small Molecule Agonists for Hypoxia Response Element Signaling Pathway (AID 914; active = well fitted activation curve with a large enough effect in the signal ratio, with a control signal flat, not every such curve was filed as active; the % refers to the signal ratio; also: potency is read from the fitted curve at half-maximal effect); settings: ME-180 HRE-bla reporter, beta-lactamase ratio, CoCl2, 17 h; activation: stronger effect = higher value
How it was run: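 HRE-bla ME-180 cells, overnight plating in Opti-MEM with 0.5% dialyzed FBS; cpd titration + EC50 CoCl2, 17 h, 37 degrees Celsius; CCF4 2.5 h RT; 460/530 nm ratio; AC50.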

[8] = qHTS Assay for Lipid Storage Modulators (AID 1519; calls by dose curve); settings: Drosophila S3 cells, BODIPY lipid droplet/cell ratio, laser cytometry, cells loaded with oleic acid; for activity change, negative = inhibition: at 57.5 µM (top of the series)
How it was run: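 Cells seeded at 5,000 per well were treated with compounds over a concentration series and loaded with oleic acid (400 uM, as added). Lipid droplet fluorescence (488 nm excitation, 500-530 nm channel) was read by laser-scanning cytometry and normalized to 20 uM Triacsin C.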

[9] = target: Dual specificity protein kinase CLK4 (Homo sapiens) (UniProt Q9HAZ1); experiment: qHTS Assay for Inhibitors of CDC-like Kinase 4 (Kinase-Glo Assay) (AID 1770); settings: recombinant Clk4, Kinase-Glo ATP depletion luminescence; series mostly up to 66.7 µM; also: nearly all actives have a fitted effect of over 65% in size; also: potency is read from the fitted curve at half-maximal effect
Chain of Dual specificity protein kinase CLK4 (Homo sapiens) (Q9HAZ1 whole entry, looked up): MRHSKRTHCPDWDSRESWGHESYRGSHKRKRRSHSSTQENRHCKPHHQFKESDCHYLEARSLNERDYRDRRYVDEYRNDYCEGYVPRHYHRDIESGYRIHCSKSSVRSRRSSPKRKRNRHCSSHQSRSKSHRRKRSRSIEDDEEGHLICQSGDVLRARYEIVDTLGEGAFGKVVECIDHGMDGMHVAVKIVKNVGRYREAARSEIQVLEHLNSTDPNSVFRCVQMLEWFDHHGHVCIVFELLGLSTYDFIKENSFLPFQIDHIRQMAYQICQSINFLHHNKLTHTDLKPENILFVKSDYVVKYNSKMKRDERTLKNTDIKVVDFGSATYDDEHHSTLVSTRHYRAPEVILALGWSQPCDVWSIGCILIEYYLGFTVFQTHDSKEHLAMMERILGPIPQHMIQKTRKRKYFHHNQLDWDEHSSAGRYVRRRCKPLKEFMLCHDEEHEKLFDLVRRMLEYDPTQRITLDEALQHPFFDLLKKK
How it was run: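 Readout: Kinase-Glo luminescence from ATP left after a 4.5 h room-temperature reaction of 25 nM Clk4 with 100 uM RS peptide and 1 uM ATP (final). Buffer: 25 mM Tris pH 7.5, 10 mM MgCl2.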

[10] = target: Dual specificity protein kinase CLK4 (Homo sapiens) (UniProt Q9HAZ1); experiment: qHTS Assay for Inhibitors of CDC-like Kinase 4 (ADP-Glo Assay) (AID 1771); settings: recombinant CLK4, ADP-Glo luminescence; series mostly up to 80 µM; also: nearly all actives have a fitted effect of over 70% in size; also: potency is read from the fitted curve at half-maximal effect
How it was run: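 25 nM Clk4 with 100 uM RS repeat peptide and 1 uM ATP (final) in buffer with 2 mM MgCl2, 0.5 mM EGTA, 2.5 mM DTT, 0.01% Triton X-100; 1 h at room temperature; ADP-Glo luminescence for ADP formed.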

[11] = target: Dual specificity protein kinase CLK4 (Homo sapiens) (UniProt Q9HAZ1); experiment: qHTS Assay for Inhibitors of CDC-like Kinase 4 (ADP-FP Assay) (AID 1795); settings: Transcreener ADP fluorescence polarization; series mostly up to 50 µM; also: nearly all actives have a fitted effect of over 60% in size; also: potency is read from the fitted curve at half-maximal effect
How it was run: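 FP readout: Orange Transcreener ADP2 tracer (4 nM) plus ADP antibody, read after 30 min at room temperature. Kinase step: 6.25 nM Clk4, 100 uM RS peptide, 1 uM ATP, pH 7.5, 1 h.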

[12] = target: Ubiquitin carboxyl-terminal hydrolase 1 (Homo sapiens) (UniProt O94782); experiment: Inhibitors of USP1/UAF1: Pilot qHTS (AID 504865); settings: purified USP1/UAF1, Ub-rhodamine cleavage fluorescence; series mostly up to 54.9 µM;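 also: rhodamine fluorescence freed from ubiquitin-rhodamine substrate followed over time; top concentration of the series differs between compounds; % is scaled to controls: 0 for no effect and ±100 for the full control effect; nearly all actives have a fitted effect of over 35% in size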
Chain of Ubiquitin carboxyl-terminal hydrolase 1 (Homo sapiens) (O94782 whole entry, looked up): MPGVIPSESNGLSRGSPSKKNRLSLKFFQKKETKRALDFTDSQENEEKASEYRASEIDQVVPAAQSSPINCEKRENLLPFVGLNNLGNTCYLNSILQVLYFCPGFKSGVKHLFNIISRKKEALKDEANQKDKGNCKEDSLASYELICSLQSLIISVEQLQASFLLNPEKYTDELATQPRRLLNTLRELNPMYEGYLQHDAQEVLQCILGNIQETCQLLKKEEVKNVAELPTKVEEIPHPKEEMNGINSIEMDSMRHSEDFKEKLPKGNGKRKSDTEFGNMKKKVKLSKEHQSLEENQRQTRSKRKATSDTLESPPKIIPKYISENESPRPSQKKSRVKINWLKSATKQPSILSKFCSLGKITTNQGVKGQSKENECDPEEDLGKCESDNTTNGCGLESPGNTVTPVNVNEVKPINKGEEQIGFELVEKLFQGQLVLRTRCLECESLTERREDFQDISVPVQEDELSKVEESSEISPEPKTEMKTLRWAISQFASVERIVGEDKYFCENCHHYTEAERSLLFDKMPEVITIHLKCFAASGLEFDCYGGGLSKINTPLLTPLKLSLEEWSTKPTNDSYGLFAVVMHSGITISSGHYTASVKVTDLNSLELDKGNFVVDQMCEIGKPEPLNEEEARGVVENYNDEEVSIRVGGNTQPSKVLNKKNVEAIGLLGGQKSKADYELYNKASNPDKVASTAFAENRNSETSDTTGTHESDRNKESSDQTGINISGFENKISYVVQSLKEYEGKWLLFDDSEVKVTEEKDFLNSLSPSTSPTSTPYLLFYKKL
How it was run: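 1nM USP1/UAF1 + cpd, 15 min RT; start w/ Ub-Rho 150nM final; kinetic FL 480/540 nm, 6 reads q60 s. Buffer 50mM HEPES pH 7.8, 0.5mM EDTA, 1mM TCEP, 0.01% Tween-20, 0.1 mg/ml BSA.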

[13] = Primary qHTS for small molecule stabilizers of the endoplasmic reticulum resident proteome: Secreted ER Calcium Modulated Protein (SERCaMP) assay (AID 1508630); settings: SH-SY5Y GLuc-SERCaMP (Gaussia luciferase released on ER calcium loss) secretion, thapsigargin, luminescence; series mostly up to 38.4 µM; also: % is scaled to controls: 0 for no effect and ±100 for the full control effect
How it was run: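 GLuc-SERCaMP-expressing SH-SY5Y cells, pretreated 16 h with compound, are challenged with thapsigargin to empty ER calcium stores; after 4 h, coelenterazine is added directly to the medium and luminescence is imaged.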

[14] = target: Cytochrome P450 3A4 (Homo sapiens) (UniProt P08684); experiment: qHTS Assay for Activators of Cytochrome P450 3A4 (AID 885); settings: recombinant CYP3A4, Luciferin-PPXE luminescence, 60 min; series mostly up to 57.1 µM; also: nearly all actives have a fitted effect of over 65% in size
Chain of Cytochrome P450 3A4 (Homo sapiens) (P08684 whole entry, looked up): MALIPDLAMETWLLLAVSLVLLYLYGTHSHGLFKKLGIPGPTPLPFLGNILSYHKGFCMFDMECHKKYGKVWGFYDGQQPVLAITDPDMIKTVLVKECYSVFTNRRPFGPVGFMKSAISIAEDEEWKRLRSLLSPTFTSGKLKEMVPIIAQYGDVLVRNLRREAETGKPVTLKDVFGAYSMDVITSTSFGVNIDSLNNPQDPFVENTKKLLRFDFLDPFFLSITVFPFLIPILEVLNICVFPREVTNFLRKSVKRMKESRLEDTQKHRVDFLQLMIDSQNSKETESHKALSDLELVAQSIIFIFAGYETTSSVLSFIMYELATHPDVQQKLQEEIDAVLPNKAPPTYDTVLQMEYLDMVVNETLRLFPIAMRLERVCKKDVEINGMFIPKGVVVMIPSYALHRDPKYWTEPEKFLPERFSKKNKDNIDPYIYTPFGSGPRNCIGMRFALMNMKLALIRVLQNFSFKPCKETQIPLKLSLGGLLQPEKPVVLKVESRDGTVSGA
How it was run: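 Steps: enzyme/substrate mix dispensed; compound added, 10 min RT; NADPH regeneration solution added, 60 min RT; luciferin detection buffer stops reaction; 20 min later luminescence measured.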

[15] = Stat Signaling Pathway (AID 446; active = well fitted curve in either direction with a large enough effect, not every such curve was filed as active;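 also: ME-180 cervical cancer cells given 40 pM IL-6 alongside compound; SIE-controlled beta-lactamase reporter measured as 460/530 nm FRET emission ratio; % is scaled to controls: 0 for no effect and ±100 for the full control effect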); settings: ME-180 SIE beta-lactamase reporter, IL-6 stimulated, 5 h; at 7.69 µM (top of the series) unless noted
How it was run: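 Screening format detects activators and inhibitors alike: ME-180 SIE-bla cells stimulated at 40 pM IL-6 for 5 hrs with compound, then dual-emission beta-lactamase read at 405 nm excitation.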

[16] = NFAT Signaling Pathway (AID 444; active = well fitted curve in either direction with a large enough effect, not every such curve was filed as active;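 also: carbachol stimulus at about its EC50 of 1 µM final; % is scaled to controls: 0 for no effect and ±100 for the full control effect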); settings: Jurkat NFAT-bla M1, carbachol, beta-lactamase ratio, 5 h; at 7.69 µM (top of the series) unless noted
How it was run: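 Jurkat cells carrying an NFAT-driven β-lactamase reporter and co-transfected muscarinic M1 receptor were treated with compound plus carbachol (1 uM final, an EC50 level) for 5 h at 37 °C. CCF4 loading followed for 1 h at RT; 460/530 nm ratio gave %activity.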

[17] = target: Cytochrome P450 3A4 (Homo sapiens) (UniProt P08684); experiment: qHTS Assay for Inhibitors and Substrates of Cytochrome P450 3A4 (AID 884); settings: recombinant CYP3A4, Luciferin-PPXE luminescence; series mostly up to 57.1 µM; also: potency is read from the fitted curve at half-maximal effect; nearly all actives have a fitted effect of over 50% in size
How it was run: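 20 nM human CYP3A4 with 25 uM Luciferin-PPXE (at KM) in 200 mM KPO4, preincubated 10 min with compound; NADPH regeneration started a 60 min RT reaction. Luciferin detected by luminescence, normalized to 57 uM ketoconazole as full inhibition.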

[18] = target: Cytochrome P450 2D6 (Homo sapiens) (UniProt P10635); experiment: qHTS Assay for Inhibitors and Substrates of Cytochrome P450 2D6 (AID 891); settings: recombinant CYP2D6, luciferin-ME EGE luminescence; series mostly up to 57.1 µM; also: potency is read from the fitted curve at half-maximal effect; nearly all actives have a fitted effect of over 60% in size
Chain of Cytochrome P450 2D6 (Homo sapiens) (P10635 whole entry, looked up): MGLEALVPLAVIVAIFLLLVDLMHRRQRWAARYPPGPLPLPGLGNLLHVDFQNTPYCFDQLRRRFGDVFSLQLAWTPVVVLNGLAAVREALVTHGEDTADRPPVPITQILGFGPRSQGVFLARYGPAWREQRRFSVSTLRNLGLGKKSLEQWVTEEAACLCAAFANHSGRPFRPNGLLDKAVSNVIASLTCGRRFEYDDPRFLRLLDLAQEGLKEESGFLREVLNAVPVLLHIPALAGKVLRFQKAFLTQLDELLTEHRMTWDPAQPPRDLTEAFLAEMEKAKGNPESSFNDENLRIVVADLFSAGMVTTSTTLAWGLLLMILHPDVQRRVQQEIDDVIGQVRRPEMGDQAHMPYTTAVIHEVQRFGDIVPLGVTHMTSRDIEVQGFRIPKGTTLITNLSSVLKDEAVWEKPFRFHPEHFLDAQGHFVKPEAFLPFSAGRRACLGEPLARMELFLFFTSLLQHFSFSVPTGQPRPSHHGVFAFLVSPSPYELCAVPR
How it was run: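 Human CYP2D6 (5 nM) with 30 uM Luciferin-ME EGE (at Km) in 100 mM KPO4, compound preincubated 10 min, then NADPH regeneration system for 60 min at room temperature. Luciferin read by luminescence; normalized to 1.43 uM quinidine.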

[19] = AP1 Signaling Pathway (AID 357; active = well fitted curve in either direction with a large enough effect, not every such curve was filed as active; also: % is scaled to controls: 0 for no effect and ±100 for the full control effect); settings: ME-180 (cervical carcinoma) AP-1-bla reporter, EGF-induced, beta-lactamase ratio, 5 h; at 7.69 µM (top of the series) unless noted
How it was run: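 AP-1-bla ME-180 cells with beta-lactamase reporter under AP-1 response element, stimulated with EC50 EGF; compounds titrated, 5 hours at 37 degrees Celsius. CCF4 read at 460/530 nm ratio; positive and negative modulators judged by AC50.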

[20] = measured here: cell count channel max response
[21] = measured here: lipid channel max response

COc1ncc2nc(-c3ccc(F)cc3)c(=O)n(C)c2n1
17.8%: max response [8, 20]
inactive: Potency [1] > 11.4 µM | Potency [3] > 9.22 µM | Potency [4] > 46 µM | outcome [5] | Potency [6] | activity change, negative = inhibition [8] 7.5% | Potency [9] | Potency [10] | Potency [11] | Potency [12] | Potency [13]
25.2%: max response [8, 21]
active: Potency [2] 0.501 µM | Potency [7] 3.16 µM

CN1CCN(c2ncc3nc(-c4cc(F)cc(F)c4)c(=O)n(CCc4ccccc4)c3n2)CC1
3.66%: max response [8, 21]
inactive: Potency [1] > 11.4 µM | Potency [2] | Potency [3] > 9.22 µM | Potency [4] > 46 µM | outcome [5] | Potency [6] | Potency [14] | activity change, negative = inhibition [8] -3.87% | Potency [9] | Potency [10] | Potency [11] | Potency [13]
active: Potency [7] 3.16 µM
10.6%: max response [8, 20]

CS(=O)(=O)Nc1cccc(-c2ccc3ncnc(Nc4ccccc4)c3c2)c1
inactive: Potency [1] > 11.4 µM | activity, negative = inhibition [15] -2.27% | Potency [3] > 46 µM | Potency [4] > 46 µM | outcome [5] | Potency [6] | Potency [14] | activity change, negative = inhibition [8] 5.6% | Potency [12] | Potency [13]
active: Potency [2] 1 µM | Potency [9] 15.8 µM | Potency [10] 14.1 µM | Potency [11] 14.1 µM
6.09%: max response [8, 20]
11.8%: max response [8, 21]

COc1cccc(Nc2ncc3nc(C)c(=O)n(Cc4cccs4)c3n2)c1
active: Potency [2] 2.51 µM | Potency [17] 3.98 µM
-8.07%: max response [8, 21]
12.9%: max response [8, 20]
inactive: Potency [1] > 11.4 µM | activity change, negative = inhibition [16] -29.6% | activity, negative = inhibition [15] -12.1% | Potency [3] > 9.22 µM | Potency [4] > 46 µM | outcome [5] | Potency [14] | activity change, negative = inhibition [8] -16.2% | Potency [9] | Potency [10] | Potency [11] | Potency [12] | Potency [13]

COc1ccc2[nH]cc(CCNc3ncnc4ccc(-c5cccnc5)cc34)c2c1
active: Potency [2] 0.0794 µM | Potency [18] 7.94 µM | Potency [9] 2.24 µM | Potency [10] 2.24 µM | Potency [11] 3.16 µM
-9.11%: max response [8, 21]
inactive: Potency [1] > 11.4 µM | activity change, negative = inhibition [16] 18.7% | activity, negative = inhibition [15] -10.2% | Potency [3] > 46 µM | Potency [4] > 46 µM | Potency [6] | Potency [14] | activity change, negative = inhibition [8] -3.03% | Potency [12] | Potency [13]
-7.3%: max response [8, 20]

COc1ccc(-c2nc3cnc(N4CCOCC4)nc3n(C3CC3)c2=O)cc1
9.72%: max response [8, 20]
inactive: Potency [1] > 11.4 µM | activity change, negative = inhibition [19] 3.24% | activity change, negative = inhibition [16] 8.69% | Potency [3] > 9.22 µM | Potency [4] > 46 µM | outcome [5] | activity change, negative = inhibition [8] 1.26% | Potency [9] | Potency [10] | Potency [11] | Potency [13]
11.8%: max response [8, 21]

Source: PubChem BioAssay (NCATS)
